From PubChem
Most compounds without a hit are left out; they make up all but 0.84% or so of the library.
SRC3 inh = human NCOA3 inhibition | Q9Y6Q9 | 0.17% of 360,000 active | inhibition, % at 3.6 µM | HEK293 GAL4-SRC3 luciferase reporter, luminescence;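 active = inhibition above a per-campaign cutoff, the mean of all compounds plus 3 SD, cut at about 60% in these data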;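 also: 0% = DMSO-treated cells and 100% = gossypol-treated cells at 36 µM; higher means less SRC3-driven luciferase light from the GAL4 reporter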
LRH-1 inv ag = NR5A2 inverse agonism in reporter assay. 0.13% of 360,000 active. HEK293T StAR-luciferase reporter, LRH-1 transfected, 24 h. inhibition, % at 3.6 µM;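 active = inhibition above the mean inhibition of all tested compounds plus 3 SD, cut at about 73% in these data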;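 also: 0% = DMSO wells and 100% = reporter-only cells lacking LRH-1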
SRC1 inh = inhibitors of human steroid receptor coactivator 1 (SRC1). Q15788. AID 588354. inhibition, % at 3.6 µM. 0.12% of 360,000 active. HEK293 GAL4-SRC1 luciferase reporter, luminescence;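 active = inhibition above the campaign mean plus 3 SD, with each screening campaign given its own cutoff, cut at about 60% in these data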;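 also: 0% = DMSO treated cells and 100% = gossypol at 36 µM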
NCOA2 inhibitor = human SRC2 (NCOA2) inhibition; Q15596; HEK293 GAL4-SRC2 luciferase reporter, luminescence; inhibition, % at 9 µM; 0.17% of 370,000 active; AID 651957;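 active = inhibition above the mean inhibition of all tested compounds plus 3 SD, set per campaign, cut at about 52% in these data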;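 also: 0% = DMSO treated cells and 100% = cells given Gossypol at 36 µM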
COUP-TFII inh = NR2F2 (human) inhibition, primary screen. P24468. HEK293T NGFI-A luciferase reporter, luminescence. inhibition, % at 8.6 µM. 0.7% of 370,000 active;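 active = inhibition above a per-plate cutoff, mean inhibition of test wells between control levels plus 3 SD, cut at about 38% in these data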;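 also: cells cotransfected with COUP-TFII expression vector driving the NGFI-A reporter; 0% = median of COUP-TF2 test wells and 100% = reporter-only cells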
VP16 Luc counter = counter-screen for COUP-TFII antagonists: inhibitors of VP16; HEK293 Gal4-VP16 luciferase reporter, luminescence; 25% of 2,500 active; shares compounds with COUP-TFII inh; inhibition, % at 8.5 µM; in the data active = inhibition above about 13%
COUP-TFII conf = COUP-TFII (NR2F2) inhibition, confirmation assay; HEK293 NGFI-A luciferase reporter, luminescence; 45% of 2,500 active; inhibition, % at 8.5 µM; shares compounds with COUP-TFII inh;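 active = mean inhibition over three repeats above a set limit taken from the earlier primary screen, cut at about 38% in these data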;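 also: 100% = cells given the luciferase reporter alone without the COUP-TF2 vector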
* = called active by the depositor; . = not tested or not shown.

SMILES	SRC3 inh	LRH-1 inv ag	SRC1 inh	NCOA2 inhibitor	COUP-TFII inh	VP16 Luc counter	COUP-TFII conf
COc1ccc(S(=O)(=O)Nc2ccc(O)c(Sc3ncn[nH]3)c2)cc1	23	2	11	0	-2	.	.
COc1cccc2c(=O)cc(C)n(CC(=O)Nc3cccc(C)c3)c12	10	0	3	-8	47*	-8	16
CN1C(=O)C(c2cn(C)c3ccccc23)(c2cn(C)c3ccccc23)c2ccccc21	.	.	.	4	-10	.	.
Cn1cc(CC(=O)Nc2ccc(Oc3cccnc3)cc2)c2ccccc21	.	.	.	4	-4	.	.
Cc1ccc(S(=O)(=O)N2CCCCC2)cc1NC(=O)c1ccc2c(=O)n3c(nc2c1)CCCCC3	.	.	.	9	43*	-3	14
O=C(NC1CCCCN(Cc2ccc(Cl)cc2)C1=O)c1c(F)cccc1F (centres undefined)	.	.	.	-12	9	.	.
COCC(C)n1c(C)cc(C(=O)COC(=O)c2cnc(Cl)c(Cl)c2)c1C (centres undefined)	12	8	-7	28	-31	.	.
COc1ccc(Nc2ccc(N3C(=O)CCCC3=O)cc2[N+](=O)[O-])c(OC)c1	-4	3	-10	7	-9	.	.
Cc1c(CCC(=O)NCCCC(=O)O)c(=O)oc2cc3oc4c(c3cc12)CCCC4	2	9	13	63*	49*	35*	34
CC(C)c1ccc(/C=C2\SC(=O)N(CC(=O)NC3CCS(=O)(=O)C3)C2=O)cc1 (centres undefined)	-36	-45	-51	-50	-13	.	.
O=C(Nc1ccc(Cn2cccn2)cc1)c1ccc(COc2ccc(Br)cc2)cc1	12	-13	9	-5	1	.	.
O=NN(CCc1ccncc1)c1ccc(OCc2ccccc2)cc1	26	58	2	27	51*	-3	45*
COc1ccc(C(=O)O/N=C(\N)c2ccccn2)cc1	-38	-22	-33	42	48*	-168	-104
CC(C)(C)c1ccc(OCCC(=O)Nc2cccc(S(=O)(=O)NC3=NCCCCC3)c2)cc1	10	20	8	8	40*	-2	11
O=C(CCl)Nc1cc(SCC(O)CO)cc([N+](=O)[O-])c1 (centres undefined)	70*	87*	28	69*	69*	28*	73*
Cn1nc(C(F)(F)F)c(C#N)c1N1CCN(c2ccccc2)CC1	37	0	41	36	24	.	.
CCOc1ccc(/C=C2\SC(=S)N(CCCC(=O)NCCCN3CCOCC3)C2=O)cc1	33	31	33	84*	69*	27*	25
Cc1cc2sc3ccc(C#CC4(O)CCCCC4)cc3c(=O)c2cc1C	87*	78*	88*	82*	89*	89*	109*
O=C(NC1CCCCN(Cc2ccc(Cl)cc2)C1=O)c1cccc2nsnc12 (centres undefined)	.	.	.	-1	12	.	.
Cc1ccc(-c2csc(NC(=O)CN3CCOCC3)n2)cc1	5	-3	0	17	-7	.	.
O=C(N/N=C/c1ccc([N+](=O)[O-])s1)c1ccncc1	26	44	-3	.	.	.	.
O=C(NCc1cccnc1)/C(=C\c1ccc(-c2cccc(Cl)c2)o1)S(=O)(=O)c1ccccc1	82*	68	6	63*	42*	21*	37
CN(C)C(=O)CCc1nc(-c2ccc(C(C)(C)C)cc2)no1	-68	-100	-68	-13	-25	.	.
O=C(COC(=O)CCN1C(=O)/C(=C\C=C\c2ccccc2)SC1=S)Nc1cc(F)ccc1F	23	8	16	43	42*	53*	64*
O=C(NC(c1cccnc1)C(F)(F)F)c1cc(COc2ccc3c(c2)CCCC3)on1 (centres undefined)	-43	-41	-41	-34	42*	-75	10
COc1ccccc1C(=O)Nc1nc2ccccc2[nH]1	80*	84*	84*	94*	98*	87*	100*
O=C(c1ccc(CSc2nc3ccncc3[nH]2)cc1)N1CCCCCC1	-53	-77	-75	-42	-15	.	.
Cc1nc2ccccn2c1-c1ccnn1S(=O)(=O)c1ccc(F)cc1	34	17	2	24	49*	-2	11
